This passage reports AC50 and outcome results from PubChem BioAssay (EPA / NIEHS).

Test [1] addresses rat Adrenergic Receptor, Alpha 2 (Adra2), Non-selective Binding, Adra2a (gene 25083) (UniProt P22909). Kind of test: NVS_GPCR_rAdra2_NonSelective: NovaScreen (NVS) G Protein-Coupled Receptor Assay for rat Adrenergic Receptor, Alpha 2 (Adra2), Non-selective Binding (AID 2283299). A digest of the protocol:
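Rat cortical membranes, radioligand competitive displacement read by filter-based scintillation counting 1.25 hours after dosing. Primary screen in duplicate at 25 uM; actives followed up in concentration series.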

Test [2] can be described thus: NVS_IC_rCaBTZCHL: NovaScreen (NVS) Ion Channel Assay for Calcium Channel, Type L, Benzothiazepine Site (CaBTZCHL) (AID 2283337). A digest of the protocol:
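Radioligand displacement at the benzothiazepine site using rat cortical membranes; bound label measured by filtration and scintillation counting 1.5 h after dosing. Single-point 25 uM in duplicate, then concentration series; DMSO baseline.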

Test [3] has as its target Retinoic acid receptor alpha (Homo sapiens) (UniProt P10276). Description: NVS_NR_hRAR_Antagonist: NovaScreen (NVS) Nuclear Receptor Binding Assay for human Retinoic Acid Alpha Receptor Antagonism (RAR) (AID 2283358). A digest of the protocol:
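Cell-free TR-FRET binding assay on extracted receptor protein, run in antagonist mode; signal read 2 hours after chemical dosing. Loss of signal was fitted relative to DMSO baseline. Screened at 25 uM in duplicate, actives followed up in concentration series.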

Test [4] deals with human Peroxisome Proliferator-activated Receptor alpha (PPARa), PPARA (gene 5465) (UniProt Q07869). Description: NVS_NR_hPPARa: NovaScreen (NVS) Nuclear Receptor Binding Assay for human Peroxisome Proliferator-activated Receptor alpha (PPARa) (AID 2283359).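 Note: activity means loss of TR-FRET signal versus DMSO baseline.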 Summed up:
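Cell-free binding assay with extracted human protein, read by TR-FRET 1 h after chemical dosing. Loss of signal relative to DMSO baseline indicates binding. Primary screen used duplicate single concentration (25 uM); actives followed up in concentration series.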

For test [5], the target named is human Peripheral-type Benzodiazepine Receptor (PBR), TSPO (gene 706) (UniProt P30536). Description: NVS_MP_hPBR: NovaScreen (NVS) Membrane Protein Assay for human Peripheral-type Benzodiazepine Receptor (PBR) (AID 2283331).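 Note: hits reduce radioligand binding relative to DMSO baseline.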 Summed up:
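Human colonic cell membranes were incubated with test chemical for 1 hour; radioligand binding was measured by filter-based scintillation counting. Primary screen ran in duplicate at 25 uM, with actives followed in concentration series; loss of signal versus DMSO baseline.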

Test [6] deals with rat Peripheral-type Benzodiazepine Receptor (PBR), Tspo (gene 24230) (UniProt P16257). Description: NVS_MP_rPBR: NovaScreen (NVS) Membrane Protein Assay for rat Peripheral-type Benzodiazepine Receptor (PBR) (AID 2283335). Summed up:
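Rat kidney membranes; radioligand binding with displacement, filter-based scintillation counting, 1 h incubation. Primary screen in duplicate at 25 uM, actives followed in concentration series; loss of binding vs DMSO.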

The target of test [7] is T1, Estrogen receptor (Homo sapiens) + Estrogen receptor beta (Homo sapiens) (UniProt P03372+Q92731). Description: OT_ER_ERaERb_1440: Odyssey Thera (OT) 24-hour HEK293T Protein-Complementation Assay for Estrogen Receptor-alpha/-beta Homodimer (AID 2283356).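 Note: heteromer of ER alpha and ER beta binding domains; hits raise reporter fluorescence and both agonists and antagonists give an increase.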 Summed up: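 Heterodimerisation of ERα (aa 310-547) and ERβ (aa 263-489) ligand binding domains was tracked as fluorescence gain in stably transfected HEK293T cells following 24 h dosing, normalised to DMSO controls.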
T1 sequence (P03372 whole entry, looked up, the tested form may be a part): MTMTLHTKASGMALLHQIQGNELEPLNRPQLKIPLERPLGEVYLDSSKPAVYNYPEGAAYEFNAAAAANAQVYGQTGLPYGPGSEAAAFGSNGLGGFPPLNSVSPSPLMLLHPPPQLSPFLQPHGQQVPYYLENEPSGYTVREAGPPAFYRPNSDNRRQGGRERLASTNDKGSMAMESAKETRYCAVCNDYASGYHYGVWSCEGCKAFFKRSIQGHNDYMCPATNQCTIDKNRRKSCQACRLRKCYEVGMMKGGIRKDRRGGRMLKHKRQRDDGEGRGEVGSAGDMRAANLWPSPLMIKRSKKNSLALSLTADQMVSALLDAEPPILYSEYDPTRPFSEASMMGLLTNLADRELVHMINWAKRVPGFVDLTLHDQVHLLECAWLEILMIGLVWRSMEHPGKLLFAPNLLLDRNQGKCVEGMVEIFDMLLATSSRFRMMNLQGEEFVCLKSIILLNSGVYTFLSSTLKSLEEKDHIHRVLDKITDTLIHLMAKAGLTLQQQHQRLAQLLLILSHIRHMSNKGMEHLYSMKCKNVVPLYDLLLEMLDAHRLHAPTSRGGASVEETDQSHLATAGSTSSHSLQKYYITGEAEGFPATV
T1 sequence (Q92731 whole entry, looked up, the tested form may be a part): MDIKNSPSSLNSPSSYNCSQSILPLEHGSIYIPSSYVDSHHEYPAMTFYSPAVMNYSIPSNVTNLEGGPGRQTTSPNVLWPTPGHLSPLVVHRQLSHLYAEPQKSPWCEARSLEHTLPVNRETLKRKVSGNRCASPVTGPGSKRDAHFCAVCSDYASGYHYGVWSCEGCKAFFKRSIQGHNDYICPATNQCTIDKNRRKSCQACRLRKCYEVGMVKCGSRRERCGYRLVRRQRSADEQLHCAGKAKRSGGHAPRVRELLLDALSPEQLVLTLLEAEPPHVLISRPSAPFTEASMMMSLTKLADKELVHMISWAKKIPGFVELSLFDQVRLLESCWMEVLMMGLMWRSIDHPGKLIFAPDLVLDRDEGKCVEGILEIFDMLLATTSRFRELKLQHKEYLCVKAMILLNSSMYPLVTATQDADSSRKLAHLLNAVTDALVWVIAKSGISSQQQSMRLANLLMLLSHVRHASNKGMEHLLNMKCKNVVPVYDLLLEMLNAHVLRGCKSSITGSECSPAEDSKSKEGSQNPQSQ

Test [8] concerns the target Estrogen receptor beta (Homo sapiens) (UniProt Q92731). Kind of test: OT_ER_ERbERb_0480: Odyssey Thera (OT) 8-hour HEK293T Protein-Complementation Assay for Estrogen Receptor-beta/-beta Homodimer (AID 2283357).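 Note: active means signal gain over DMSO baseline.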 Summed up:
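Readout: increase in mean fluorescence intensity (nucleus for agonists; nucleus plus cytoplasm for antagonists) relative to DMSO, from a reporter-fragment complementation of human ER-beta LBD homodimer in HEK293T cells dosed 8 hours.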

Test [9] concerns the target PGR (gene 5241) (UniProt P06401). Kind of test: NVS_NR_hPR: NovaScreen (NVS) Nuclear Receptor Binding Assay for human Progestron Receptor (PR) (AID 2283360).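 Note: active means loss of bound radioligand signal versus DMSO baseline.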 Summed up: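 T47D-derived receptor preparation, cell-free, with tritiated or iodinated radioligand displacement measured by scintillation 18 h post-dosing. Single 25 uM duplicate screen, then concentration series; signal loss relative to DMSO.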

The target in test [10] is rat Thyrotropin Releasing Hormone Receptor (TRH), Trhr (gene 25570) (UniProt Q01717). Kind of test: NVS_GPCR_rTRH: NovaScreen (NVS) G Protein-Coupled Receptor Assay for rat Thyrotropin Releasing Hormone Receptor (TRH) (AID 2283329).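 Note: hit means lower bound tracer signal versus DMSO baseline.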 A digest of the protocol: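 Competitive radioligand binding on rat forebrain membrane preparations, with filtration and scintillation readout after 4 h. Primary testing in duplicate at 25 uM; actives confirmed in concentration-response. DMSO defined baseline.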
Sequence of rat Thyrotropin Releasing Hormone Receptor (TRH), Trhr (gene 25570) (Q01717 whole entry, looked up): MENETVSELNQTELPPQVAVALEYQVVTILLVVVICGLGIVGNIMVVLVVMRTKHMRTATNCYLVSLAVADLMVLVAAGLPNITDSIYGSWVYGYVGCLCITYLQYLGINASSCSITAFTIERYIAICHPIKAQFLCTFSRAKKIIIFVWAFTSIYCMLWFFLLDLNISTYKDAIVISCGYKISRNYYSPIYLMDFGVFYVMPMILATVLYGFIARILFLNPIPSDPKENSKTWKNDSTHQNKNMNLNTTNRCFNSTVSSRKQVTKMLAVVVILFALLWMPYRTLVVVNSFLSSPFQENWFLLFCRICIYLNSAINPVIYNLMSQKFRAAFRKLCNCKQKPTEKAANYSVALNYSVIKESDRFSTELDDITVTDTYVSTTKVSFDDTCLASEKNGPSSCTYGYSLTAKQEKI

Test [11] concerns the target T1, Estrogen receptor (Homo sapiens) + Estrogen receptor beta (Homo sapiens). Kind of test: OT_ER_ERaERb_0480: Odyssey Thera (OT) 8-hour HEK293T Protein-Complementation Assay for Estrogen Receptor-alpha/-beta Heterodimer (AID 2283352). A digest of the protocol: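 Increase in mean fluorescence intensity, measured by laser scanning plate cytometry, reported ER-alpha/ER-beta LBD complementation in HEK293T cells after 8 h chemical exposure. DMSO served as baseline; basal signal is low, punctate and cytoplasmic.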

Test [12] deals with Androgen Receptor/SRC-1 Co-activator, AR (gene 367) (UniProt P10275). Kind of test: OT_AR_ARSRC1_0960: Odyssey Thera (OT) 16-hour HEK293T Protein-Complementation Assay for Androgen Receptor/SRC-1 Co-activator (AID 2283353).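 Note: actives raise the signal above DMSO so potency reflects increased AR and SRC-1 complex.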 Summed up:
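HEK293T cells stably expressing AR and SRC-1 fused to Venus YFP fragments, imaged 16 h after dosing. Nuclear/cytoplasmic fluorescence ratio at 488 nm from at least 400 cells per image; gain of signal relative to DMSO.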

Test [13] has the same target. Kind of test: OT_AR_ARSRC1_0480: Odyssey Thera (OT) 8-hour HEK293T Protein-Complementation Assay for Androgen Receptor/SRC-1 Co-activator (AID 2283354).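 Note: hits raise the complementation signal above DMSO so AC50 marks enhancers.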 A digest of the protocol:
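HEK293T cells stably expressing AR and SRC-1 fused to split Venus YFP fragments via (Gly4Ser)2 linkers were read 8 h after compound dosing. Complementation was imaged at 488 and 635nm, and nuclear/cytoplasmic fluorescence ratio (488nm) was taken over ≥400 cells; gain-of-signal versus DMSO.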

Test [14] deals with bovine Estrogen Receptor (ER), ESR1 (gene 407238) (UniProt P49884). Description: NVS_NR_bER: NovaScreen (NVS) Nuclear Receptor Binding Assay for bovine Estrogen Receptor (ER) (AID 2283345).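 Note: actives lower the bound radioligand count which means they displace the ER ligand.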 Summed up: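 Displacement of a radioligand from estrogen receptor in bovine uterine membrane preparations; scintillation signal taken at 18 hours, DMSO as baseline. Single-concentration duplicates (25 uM) preceded concentration-response follow-up of actives.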

Test [15] deals with Estrogen receptor (Homo sapiens) (UniProt P03372). Description: NVS_NR_hER: NovaScreen (NVS) Nuclear Receptor Binding Assay for human Estrogen Receptor (ER) (AID 2283348). A digest of the protocol: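 Cell-free radioligand binding with protein extracted from MCF7 cells; scintillation counting 18 hours after dosing. Loss of signal versus DMSO baseline read as displacement; primary single-concentration screen at 25 uM in duplicate, actives retested in concentration series.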

Inconclusive results are not listed. The source made the active and inactive calls. Rule for the calls: active = hit-call score of the fitted dose curve at least 0.9, where 1 is the maximum; inconclusive = response in the unintended direction; inactive = score below 0.9.

Sequence of Estrogen receptor beta (Homo sapiens) (Q92731 whole entry, looked up, the tested form may be a part): as the sequence (Q92731 whole entry, looked up, the tested form may be a part) above
Sequence of Androgen Receptor/SRC-1 Co-activator, AR (gene 367) (P10275 whole entry, looked up, the tested form may be a part): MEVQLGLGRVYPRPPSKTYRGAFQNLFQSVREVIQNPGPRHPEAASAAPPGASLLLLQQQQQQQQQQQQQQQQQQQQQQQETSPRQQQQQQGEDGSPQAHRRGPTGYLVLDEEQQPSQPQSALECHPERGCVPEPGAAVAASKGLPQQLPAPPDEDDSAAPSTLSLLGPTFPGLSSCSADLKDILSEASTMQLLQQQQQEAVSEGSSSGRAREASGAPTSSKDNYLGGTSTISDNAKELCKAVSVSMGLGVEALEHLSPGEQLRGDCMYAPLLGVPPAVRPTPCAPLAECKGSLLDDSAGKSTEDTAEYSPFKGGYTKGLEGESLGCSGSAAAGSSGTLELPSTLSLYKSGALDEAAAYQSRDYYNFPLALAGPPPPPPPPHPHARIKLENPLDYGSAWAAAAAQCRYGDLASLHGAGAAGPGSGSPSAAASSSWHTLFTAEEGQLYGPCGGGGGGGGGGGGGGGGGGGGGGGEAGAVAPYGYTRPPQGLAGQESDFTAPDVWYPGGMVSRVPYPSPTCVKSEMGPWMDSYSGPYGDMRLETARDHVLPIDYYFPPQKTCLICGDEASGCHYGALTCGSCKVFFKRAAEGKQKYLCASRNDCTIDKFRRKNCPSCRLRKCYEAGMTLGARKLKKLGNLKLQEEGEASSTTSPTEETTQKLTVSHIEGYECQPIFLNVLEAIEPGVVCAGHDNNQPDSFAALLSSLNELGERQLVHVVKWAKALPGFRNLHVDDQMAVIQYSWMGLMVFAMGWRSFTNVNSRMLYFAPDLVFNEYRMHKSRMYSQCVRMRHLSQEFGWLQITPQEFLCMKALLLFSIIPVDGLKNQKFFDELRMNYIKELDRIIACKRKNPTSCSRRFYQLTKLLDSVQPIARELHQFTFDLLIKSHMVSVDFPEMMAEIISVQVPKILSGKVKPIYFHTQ
Sequence of human Peroxisome Proliferator-activated Receptor alpha (PPARa), PPARA (gene 5465) (Q07869 whole entry, looked up): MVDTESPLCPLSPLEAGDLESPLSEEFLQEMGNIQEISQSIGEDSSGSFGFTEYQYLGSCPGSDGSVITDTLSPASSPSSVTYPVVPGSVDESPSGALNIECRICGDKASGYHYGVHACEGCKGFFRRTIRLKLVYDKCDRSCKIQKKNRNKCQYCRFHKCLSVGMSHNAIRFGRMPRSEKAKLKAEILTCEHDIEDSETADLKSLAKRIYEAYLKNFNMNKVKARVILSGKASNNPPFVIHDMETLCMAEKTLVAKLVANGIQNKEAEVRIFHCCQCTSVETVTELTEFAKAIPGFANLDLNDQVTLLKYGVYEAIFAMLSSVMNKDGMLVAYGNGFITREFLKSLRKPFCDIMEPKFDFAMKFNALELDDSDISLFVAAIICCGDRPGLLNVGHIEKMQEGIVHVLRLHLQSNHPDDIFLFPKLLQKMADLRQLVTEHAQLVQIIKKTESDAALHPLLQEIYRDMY
Sequence of human Peripheral-type Benzodiazepine Receptor (PBR), TSPO (gene 706) (P30536 whole entry, looked up): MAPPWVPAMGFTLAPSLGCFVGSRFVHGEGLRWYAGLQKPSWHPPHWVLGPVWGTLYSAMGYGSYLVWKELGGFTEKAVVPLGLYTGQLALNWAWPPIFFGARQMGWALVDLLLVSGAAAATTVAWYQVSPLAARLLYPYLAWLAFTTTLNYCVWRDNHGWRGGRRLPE
Sequence of PGR (gene 5241) (P06401 whole entry, looked up): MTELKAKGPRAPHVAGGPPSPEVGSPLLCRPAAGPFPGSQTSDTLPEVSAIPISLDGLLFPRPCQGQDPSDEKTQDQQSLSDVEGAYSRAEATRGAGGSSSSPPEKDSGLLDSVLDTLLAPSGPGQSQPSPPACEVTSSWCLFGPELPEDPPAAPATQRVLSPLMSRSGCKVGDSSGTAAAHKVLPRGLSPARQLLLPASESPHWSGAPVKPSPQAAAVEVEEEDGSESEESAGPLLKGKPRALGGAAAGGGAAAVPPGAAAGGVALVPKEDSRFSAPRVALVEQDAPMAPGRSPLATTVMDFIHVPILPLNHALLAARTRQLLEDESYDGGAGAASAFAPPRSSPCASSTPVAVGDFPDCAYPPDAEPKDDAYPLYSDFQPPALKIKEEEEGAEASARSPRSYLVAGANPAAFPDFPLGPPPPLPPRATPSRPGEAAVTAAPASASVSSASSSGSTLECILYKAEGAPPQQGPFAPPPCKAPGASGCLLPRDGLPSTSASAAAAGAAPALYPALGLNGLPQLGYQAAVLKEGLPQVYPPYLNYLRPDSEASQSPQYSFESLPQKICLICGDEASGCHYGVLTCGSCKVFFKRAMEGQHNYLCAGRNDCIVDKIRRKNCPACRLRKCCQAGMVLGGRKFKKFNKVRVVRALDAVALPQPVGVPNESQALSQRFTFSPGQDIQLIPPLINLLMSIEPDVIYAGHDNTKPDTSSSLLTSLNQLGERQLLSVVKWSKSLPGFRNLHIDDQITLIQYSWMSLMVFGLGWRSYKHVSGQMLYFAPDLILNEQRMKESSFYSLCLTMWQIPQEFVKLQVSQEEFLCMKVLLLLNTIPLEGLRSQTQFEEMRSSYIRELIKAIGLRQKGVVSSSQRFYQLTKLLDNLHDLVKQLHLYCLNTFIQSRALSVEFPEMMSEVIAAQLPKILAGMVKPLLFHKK
Sequence of rat Peripheral-type Benzodiazepine Receptor (PBR), Tspo (gene 24230) (P16257 whole entry, looked up): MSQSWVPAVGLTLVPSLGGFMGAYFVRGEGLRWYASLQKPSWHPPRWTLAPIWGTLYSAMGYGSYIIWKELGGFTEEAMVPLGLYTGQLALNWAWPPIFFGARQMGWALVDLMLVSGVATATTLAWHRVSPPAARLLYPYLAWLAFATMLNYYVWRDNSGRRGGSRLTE

By AC50 is commonly meant the midpoint of the concentration-response curve, whichever way the signal moves. In the case of `c1ccc(C[P+](c2ccccc2)(c2ccccc2)c2ccccc2)cc1`, the values for the AC50 in test [1] and in [2] were 17.8 µM (active) and 4.8 µM (active), respectively.
Consider `O=C(c1ccccc1)c1ccc(O)cc1O`, for which the result in test [2] was inactive.
`CCCCCCCC/C=C\CCCCCCCC(=O)OCC(O)CO` (stereo unspecified): the call in test [3] was inactive. In addition, the AC50 in test [4] is 17 µM (active).
`CCCCCCCCCCCCCC[P+](CCCC)(CCCC)CCCC`: the AC50 in [4] is 8.54 µM (active).
Take `CC(C)Nc1ccc(NC(C)C)c2c1C(=O)c1ccccc1C2=O`: the AC50 in test [5] is 3.66 µM (active); in test [6], 0.666 µM (active). Besides, the result in test [7] and in test [8] was inactive.
As to `CSc1ccc(O)cc1C`, the molecule was classed as inactive in [9].
For the molecule `COCCOCCC[Si](C)(O[Si](C)(C)C)O[Si](C)(C)C`, the call in test [10] and in [13] was inactive. The AC50 is 50 µM (active) in test [11], 34.3 µM (active) in test [12], 58.7 µM (active) in test [7] and 51.5 µM (active) in test [8].
Turning to `CCOC(OCC)OCC`, the outcome in test [11], in [7] and in test [8] was inactive.
As for `O=C1C=CC(=O)N1c1ccc(Cc2ccc(N3C(=O)C=CC3=O)cc2)cc1`, the molecule was classed as inactive in test [14] and in [15].
Regarding `O=C1C=CC(=O)N1c1ccccc1`, the AC50 was 16.4 µM (active) in [12] and 25.6 µM (active) in test [13]. Further, the result in test [7] was inactive.
`O=C=Nc1cccc2c(N=C=O)cccc12`: the AC50 in [5] was 0.353 µM (active). Further, in test [9], the result was inactive.
`OCC1CCCO1` (stereo unspecified): the outcome in test [11], in [12], in test [7] and in test [8] was inactive.
Turning to `Cc1ccc(O)c(-n2nc3ccccc3n2)c1`, the molecule was classed as inactive in test [15], in [11], in test [7] and in test [8].
Turning to `CC(C)(C)c1cc(Cc2cc(C(C)(C)C)c(O)c(C(C)(C)C)c2)cc(C(C)(C)C)c1O`, the molecule was called inactive in test [10], in test [11], in test [7] and in [8].
Regarding `CCCCCCCC/C=C\CCCCCCCC(=O)N(C)CC(=O)O`, the molecule was classed as inactive in test [5], in test [6], in test [14], in test [11], in test [7] and in test [8]. Besides, the outcome in test [4] was inactive.
